TrxR1 substrate – substrates of rat thioredoxin reductase 1; purified TrxR1 substrate turnover, NADPH consumption readout; 390,000 tested, 0.01% active; O89049; Potency, µM (top dose mostly 114 µM), inactives show top-dose activity change, negative = substrate turnover; further: potency means the concentration at half of the fitted maximal effect; nearly all actives have a fitted effect of over 50% in size
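Rat TrxR1, dispensed at 90 nM, was prereduced with 400 uM NADPH (final) for 5 min at ~22 deg C, then incubated with compound 15 min before 400 uM selenite. A first-read NADPH fluorescence drop versus no-compound background flagged substrates.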
GALK inh – galactokinase (human) inhibition | Potency, µM (doses to about 57.5 µM), for inactives: at the top dose activity change, negative = inhibition, usual class: inhibitors | P51570 | Purified GALK, Kinase-Glo residual ATP luminescence | 270,000 tested, 0.007% active | AID 1868; further: potency means the concentration at half of the fitted maximal effect
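Compounds were pin-transferred into ATP buffer (35 uM final), then GALK plus galactose (5 nM, 100 uM final) was added. After 1 h at room temperature, Kinase-Glo Plus was added and luminescence read after 10 min.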
VP16 counter – counter-screen for ROR gamma inhibitors: Gal4-VP16 reporter. Drosophila S2 Gal4-VP16 UAS-luciferase, luminescence, 20 h. Potency, µM (series often up to 53.6 µM), for inactives: at the top dose activity, negative = inhibition, actives largely listed as inhibitors. 310,000 tested, 3.5% active;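 further: Gal4-VP16 expression switched on by copper sulfate through the metallothionein promoter; potency means the concentration at half of the fitted maximal effect; nearly all actives have a fitted effect of over 50% in size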
FBPA coupling cs – inhibits coupling enzyme system, counter-screen for aldolase hits; coupling enzyme system counterscreen, AmpLite Red fluorescence; 290,000 tested, 0.67% active; activity change, negative = inhibition, % at 58.2 µM, hits read low; in the data active means activity change below about -30%
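Counterscreen of the coupled detection system alone, without aldolase: glyceraldehyde-3-phosphate coupling enzymes plus AmpLite Red readout. Compounds at 57.5 uM final, 10 min RT preincubation, 20 min RT reaction, fluorescence 525/598 nm.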
RORg inh – blocks mouse ROR gamma transcriptional activity; 310,000 tested, 5.4% active; Drosophila S2 Gal4-RORgamma UAS-luciferase reporter, 20 h; AID 2551; Potency, µM (highest dose often 53.6 µM), inactives show top-dose activity change, negative = inhibition, usual class: inhibitors; P51450; further: potency means the concentration at half of the fitted maximal effect; nearly all actives have a fitted effect of over 60% in size
Target sequence (P51450 whole entry, looked up, the tested form may be a part): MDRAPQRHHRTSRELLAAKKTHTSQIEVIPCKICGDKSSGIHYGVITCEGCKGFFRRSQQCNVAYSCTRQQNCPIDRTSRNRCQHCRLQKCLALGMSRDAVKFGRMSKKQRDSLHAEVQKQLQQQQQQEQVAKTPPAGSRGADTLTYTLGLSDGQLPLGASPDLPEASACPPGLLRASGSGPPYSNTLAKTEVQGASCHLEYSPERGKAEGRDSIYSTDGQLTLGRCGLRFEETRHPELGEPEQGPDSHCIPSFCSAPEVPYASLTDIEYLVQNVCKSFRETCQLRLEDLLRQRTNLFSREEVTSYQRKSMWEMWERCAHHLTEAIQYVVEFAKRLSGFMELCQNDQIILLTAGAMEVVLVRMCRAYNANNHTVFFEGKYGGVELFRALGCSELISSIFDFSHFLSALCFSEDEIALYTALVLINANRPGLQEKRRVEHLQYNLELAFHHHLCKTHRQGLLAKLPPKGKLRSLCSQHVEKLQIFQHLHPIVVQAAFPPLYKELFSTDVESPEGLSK
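A Gal4/UAS one-hybrid system in insect cells: metallothionein-promoter Gal4–ROR gamma fusion plus Photinus luciferase reporter. Copper sulfate 700 uM final, 20 hr ambient incubation, luminescent detection after 10 min with reagent.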
TrxR1 inh – inhibitors of rat thioredoxin reductase 1; O89049; recombinant rTrxR1, NADPH fluorescence consumption, selenite substrate; Potency, µM (series often up to 114 µM), for inactives: top-dose activity change, negative = inhibition, usual class: inhibitors; 390,000 tested, 1% active; further: potency means the concentration at half of the fitted maximal effect; nearly all actives have a fitted effect of over 65% in size
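Rat TrxR1 (90 nM in the dispensed reagent) was pre-reduced with 400 uM NADPH for 5 min at room temperature, then incubated with compound for 15 min. After 400 uM selenite was added, NADPH fluorescence (Ex 340/Em 450 nm) was followed for 8 min.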
* marks the source's active call; other numbers are inactive results; ? = inconclusive; . = no result shown; [ ] = another dose, or the depositor's remark. Most compounds without a hit are left out; they make up all but 5.9% or so of the library. Unless noted, the call rests on the fitted dose curve; in most records, active means well fitted curve in the direction sought with a large enough effect; inconclusive means small, poorly fitted or top-dose-only effect, or another doubt; inactive means no such curve, though single readings can be large; an effect the other way counts as inactive or inconclusive. On the % scale 0 is the no-effect control and ±100 the full control effect.

SMILES | TrxR1 substrate | GALK inh | VP16 counter | FBPA coupling cs | RORg inh | TrxR1 inh
CS(=O)(=O)n1nc(OC(=O)c2cccc3ccccc23)cc1N | -5.5% | -2.8% | -25.7% | -1.9 | 0.5% | 56.2µM*
COc1ccc(Cl)cc1NC(=S)NCc1cccs1 | 3.5%[57.1 µM] | 3.1% | ? | -3.1 | 10µM* | 23.1%[57.1 µM]
O=C(O)CN1CCN(Cc2ccc(Cl)cc2)C1=O | 5.9% | . | -0.1% | 5.0 | -1.9% | 15.5%
CC(C)Cn1c(=S)[nH]c2cc(Cl)ccc21 | -3.9% | 5.1% | ? | -0.8 | 1.58µM* | -7.2%[57.1 µM]
O=C(CCN1CCCCC1)NNC(=S)NC(=O)c1ccc(Br)cc1 | -6.2%[57.1 µM] | 2.3% | 8.91µM* | 0.4 | 2µM* | 6.1%[57.1 µM]
CC1CCN(S(=O)(=O)c2ccc(C(=O)Nc3nnc(-c4ccncc4)o3)cc2)CC1 | -20.4% | -1.5% | 3.98µM* | 8.8 | 1.12µM* | -22.0%
COc1cccc(Cn2c(=S)[nH]c3ccc(N4CCOCC4)cc3c2=O)c1 | 33.5% | 1.9% | 6.31µM* | -7.5 | 2.82µM* | 14.7%
COc1ccc(-c2cc(C(=O)Nc3nc4c(C)cccc4s3)c3ccccc3n2)cc1OC | 2.9% | -0.8% | -3.7% | . | 18.9% | 7.6%
O=C(CCCc1cccs1)Nc1ccc2c(c1)OCO2 | 7.9% | 11.1% | -11.6% | -1.1 | -23.7% | 28.8%
N=C1C(c2nc3ccccc3[nH]2)=C(O)CN1c1ccccc1 | -9.0%[57.1 µM] | 3.0% | ? | -0.1 | 14.1µM* | 7.4%[57.1 µM]
CC(=O)Nc1nc(C)c(C(C)C)s1 | 5.0% | -3.3% | 10.8% | 1.2 | 22.1% | 25.1%
Cc1[nH]c(=S)c(C#N)c(C)c1Cc1ccccc1 | 4.4% | -1.3% | 8.91µM* | 4.4 | 3.55µM* | -12.8%
Cc1ccc(C2Nc3ccccc3-c3nc4ccccc4n32)o1 (stereo not given) | 166.8% | 0.2% | -8.4% | -1.1 | ? | 2.0%
CC(C)=NNc1nc(-c2ccccc2)c(C)s1 | 3.1%[57.1 µM] | 0.9% | -25.8% | -1.8 | 11.2µM* | 4.1%[57.1 µM]
C=CCOc1ccccc1CN(C(=O)CCl)c1ccc2c(c1)OCO2 | -0.2% | -2.6% | ? | 0.1 | ? | 20µM*
CCOC(=O)CSc1nc2ccccc2c(=O)n1NC(=O)c1ccccc1 | 3.6%[57.1 µM] | 3.6% | -3.4% | 5.0 | -22.1% | 0.3%[57.1 µM]
COC(=O)CNc1nc(Cl)nc(NC2CCCCC2)n1 | -5.4% | -1.8% | ? | 1.6 | ? | -3.8%
Cc1cc(C(=O)NNC(=S)NC(=O)/C=C/c2ccccc2Cl)n[nH]1 | -0.4%[57.1 µM] | 0.3% | 12.6µM* | -0.6 | ? | -22.5%[57.1 µM]
Cc1cccc(NC(=S)NC2CC3CCCC(C2)N3Cc2cccs2)c1 (stereo not given) | -9.0% | . | ? | -2.7 | 5.01µM* | -26.8%
CC(C)c1ccc2occ(CC(=O)Nc3cccc(C(F)(F)F)c3)c2c1 | -7.3% | . | . | . | . | 19.0%
COc1ccccc1NC(=S)N(Cc1ccccn1)Cc1ccccc1Cl | 7.3%[57.1 µM] | -1.3% | -1.2% | -0.8 | 33.2% | 16.6%[57.1 µM]
C/C(=N\NC(=O)c1cc2ccccc2cc1O)c1ccc2c(c1)OCO2 | -2.9% | -3.7% | ? | -3.6 | 15.8µM* | 0.1%
CC(CCc1ccccc1)NC(=O)C(=O)NCc1ccccc1 (stereo not given) | -5.1% | -2.0% | -5.6% | 5.8 | 3.6% | 13.0%
CC(C)(C)n1ncc2c(=O)n(CC(=O)OCc3ccccc3)cnc21 | -5.6% | -0.9% | 1.58µM* | 4.4 | 8.91µM* | -5.2%
Nc1ccc(-c2nc3ccc(-c4nc5ccccc5o4)cc3[nH]2)cc1 | 156.0% | 1.1% | 2.9% | -1.6 | 30.3% | ?
CCCSc1cc(NCCOC(=O)CCC)c([N+](=O)[O-])c2nonc12 | -4.0% | -0.6% | ? | -2.8 | ? | ?
O=C(O)c1ccc(N/N=C/c2ccc(-c3ccccc3)cc2)cc1 | -4.4%[57.1 µM] | -1.8% | -7.2% | 7.5 | 0.1% | 13.1%[11.4 µM]
COc1cccc(-c2nnn(CC(=O)Nc3cc(OC)c(NC(=O)c4ccco4)cc3OC)n2)c1 | 9.8% | -1.8% | ? | -2.2 | 6.6% | 6.4%
CC(=O)OC1C[C@]2(C)[C@@H](CC(O)C3[C@]4(C)CCC(O)C(C)[C@@H]4CC[C@]32C)/C1=C(/CCC=C(C)C)C(=O)O (stereo not given in full) | . | . | -5.9% | 3.2 | 14.3% | .

Assay outcomes from PubChem.
